Luciferase inh – blocks purified firefly luciferase enzyme activity | P08659 | purified P. pyralis luciferase, luminescence, biochemical | Potency, µM (titrated, usually from 115 µM), actives largely listed as inhibitors | hit rate 2.5% among 76,000; also: nearly all actives have a fitted effect of over 65% in size
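Inhibitors were tested against purified firefly luciferase in a biochemical, low-substrate format (both substrates at 10uM) and luminescence measured with a CCD imager.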
NPR1 antag – blocks ANP-stimulated signaling of human Npr1 receptor. Potency, µM (series often up to 46.3 µM), usual class: inhibitors. P16066. hit rate 1.6% among 76,000. HEK293 hNpr1 GloSensor cGMP, ANP-stimulated luminescence; calls by dose curve; also: nearly all actives have a fitted effect of over 60% in size
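Compound pre-incubated 30 min at room temperature on GloSensor-loaded HEK293 cells stably carrying hNpr1 and the pGS-40F cGMP biosensor. Stimulation uses hNppA at 0.1 nM final; luminescence is taken at baseline and 20 min post-agonist.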
HEK293 tox – HEK 293 cell cytotoxicity; AID 1345083; hit rate 6.6% among 94,000; Potency, µM (series often up to 115 µM), hits mostly inhibitors; HEK 293 viability, ATP luminescence (CellTiter-Glo), 48-72 h; also: nearly all actives have a fitted effect of over 60% in size
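CellTiter-Glo luminescence (cellular ATP) was read after 48 or 72 hr of compound exposure at 37 degree Celsius. Cells were HEK 293 plated at 250 cells/well.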
GPT2 inh – inhibitors of human GPT2 alanine aminotransferase. Potency, µM (titrated, usually from 57.7 µM), hits mostly inhibitors. hit rate 0.25% among 100,000. Q8TD30. Recombinant GPT2, coupled pyruvate oxidase/HRP Amplex Red fluorescence; also: nearly all actives have a fitted effect of over 60% in size
Target sequence (Q8TD30 whole entry, looked up): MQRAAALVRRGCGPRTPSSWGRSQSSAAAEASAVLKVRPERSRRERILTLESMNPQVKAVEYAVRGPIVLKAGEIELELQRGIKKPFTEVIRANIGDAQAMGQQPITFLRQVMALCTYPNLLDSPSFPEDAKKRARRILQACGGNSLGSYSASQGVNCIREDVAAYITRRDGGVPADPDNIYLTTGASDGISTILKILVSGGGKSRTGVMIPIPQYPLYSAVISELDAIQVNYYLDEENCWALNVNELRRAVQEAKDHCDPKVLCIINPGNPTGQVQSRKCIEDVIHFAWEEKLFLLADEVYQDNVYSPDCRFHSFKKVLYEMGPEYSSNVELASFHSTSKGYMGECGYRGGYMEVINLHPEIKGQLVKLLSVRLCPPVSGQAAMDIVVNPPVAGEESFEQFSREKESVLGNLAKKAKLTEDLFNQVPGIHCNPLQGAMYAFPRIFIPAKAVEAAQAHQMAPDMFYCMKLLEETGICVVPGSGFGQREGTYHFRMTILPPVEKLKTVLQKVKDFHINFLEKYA
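Inhibition is scored from Amplex Red fluorescence generated when pyruvate oxidase and HRP act on pyruvate released by GPT2. Reactions contain 10ng/uL enzyme, 250uM a-KG and 2mM L-alanine and run 30 min at room temperature.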
3T3 cytotox – NIH 3T3 cell cytotoxicity; AID 1345082; Potency, µM (titrated, usually from 96.7 µM), usual class: inhibitors; NIH 3T3 viability, CellTiter-Glo ATP luminescence, 48-72 h; hit rate 4.3% among 94,000; also: nearly all actives have a fitted effect of over 55% in size
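Mouse fibroblast NIH 3T3 cells, 400 per well, received compound via pintool and were incubated for 48 or 72 hr prior to CellTiter-Glo ATP luminescence measurement.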
A number is an active result. Compounds with a hit are over-represented: about 10% of the library has one in this group of screens. Unless noted, calls follow the shape of the dose curve; as a rule, active = well fitted curve in the direction sought with a large enough effect; inconclusive = small, poorly fitted or top-dose-only effect, or another doubt; inactive = no such curve, though single readings can be large; an effect the other way counts as inactive or inconclusive.

Screening CC(=O)N1Cc2ccccc2OC2(CCN([S+](C)(=O)[O-])CC2)C1 returned HEK293 tox inactive, GPT2 inh inactive and 3T3 cytotox inactive.
Screening COc1ccccc1CN1CCC2(CC1)COCCN2C(=O)OCc1ccccc1 returned Luciferase inh inactive, NPR1 antag inactive, HEK293 tox inconclusive, GPT2 inh inactive and 3T3 cytotox inconclusive.
For O=C(NCCc1ccccc1)C1CCCCN1Cc1ccc(-c2cccs2)cc1 (centres undefined) the results were HEK293 tox inconclusive, GPT2 inh inactive and 3T3 cytotox 45µM.
CN1CC2(CCCN(C(=O)CCc3ccncc3)CC2)OC1=O (centres undefined) was read as Luciferase inh inactive, NPR1 antag inactive, HEK293 tox inactive, GPT2 inh inactive and 3T3 cytotox inactive.
Screening CCOc1ccc(C(=O)Nc2cccc(-c3nnc4n3CCCC4)c2)cc1 returned Luciferase inh 25µM, NPR1 antag inactive, HEK293 tox inconclusive, GPT2 inh inactive and 3T3 cytotox inconclusive.
Cc1ccc(-c2cc3c(=O)n(CCNC(=O)c4cc(F)ccc4F)ccn3n2)cc1C was read as Luciferase inh inconclusive, NPR1 antag inactive, HEK293 tox 40µM, GPT2 inh inactive and 3T3 cytotox inconclusive.
`COc1ccccc1CCC(=O)N1CCN(c2cc(-c3ccccc3)[nH]n2)CC1` gave Luciferase inh inactive, NPR1 antag inactive, HEK293 tox inconclusive, GPT2 inh inactive and 3T3 cytotox inconclusive.
For COc1ccc(N2CC3CCC(C2)N3Cc2cccc(-c3ccsc3)c2)cc1 the results were HEK293 tox inactive, GPT2 inh inactive and 3T3 cytotox inactive.
`O=C(Nc1ccc(Cl)cc1)N1CCN(c2ccc3nnc(C4CC4)n3n2)CC1` gave HEK293 tox 35.5µM and 3T3 cytotox 22.4µM.
`O=C(C1CCC1)N1CCC2(CC1)CC(Cc1nc(C3CC3)no1)CCO2` (centres undefined) gave Luciferase inh inactive, NPR1 antag inactive, HEK293 tox inconclusive, GPT2 inh inactive and 3T3 cytotox inconclusive.
`COCCC(=O)NCC12CCCC=C1N(CC1CC1)C(=O)CC2` (centres undefined) gave HEK293 tox inactive, GPT2 inh inactive and 3T3 cytotox inconclusive.
CCN1C(=O)Cc2cc(C(=O)NCc3ccc(OC)cc3)ccc21 was read as Luciferase inh inactive, NPR1 antag inactive, HEK293 tox inactive, GPT2 inh inactive and 3T3 cytotox inactive.
CCN1CCN(c2ncnc3c2CN(c2cccc(C)c2)C(=O)CN3C)CC1 was read as HEK293 tox inactive, GPT2 inh inactive and 3T3 cytotox inactive.
Screening O=C(NCc1cccc(Cl)c1)c1nnn2c1COC(c1ccc(Cl)cc1)C2 (centres undefined) returned Luciferase inh inactive, NPR1 antag inactive, HEK293 tox inconclusive, GPT2 inh inactive and 3T3 cytotox inconclusive.
`CN(C)c1ccc(CNC2(Cc3cc(-c4ccccc4)on3)COC2)cc1` gave Luciferase inh inactive, NPR1 antag inactive, HEK293 tox 89.1µM, GPT2 inh inactive and 3T3 cytotox inactive.
Screening Cc1ccccc1-c1cc(-c2cn[nH]c2)c2cncn2c1 returned Luciferase inh inactive, NPR1 antag inactive, HEK293 tox inconclusive, GPT2 inh inactive and 3T3 cytotox 70.8µM.
For Cc1noc(C)c1C(=O)N1CCN(c2ccc3nnc(C4CC4)n3n2)CC1 the results were HEK293 tox inactive and 3T3 cytotox inactive.
`COc1ccc(C(=O)N[C@@H]2CCC[C@@H]2C(=O)NCc2ccc(C)o2)cn1` gave Luciferase inh inactive, NPR1 antag inactive, HEK293 tox inconclusive, GPT2 inh inactive and 3T3 cytotox inconclusive.
Screening O=C(NCC1CC1)c1cccc(OC2CN(Cc3ccc(F)cc3F)C2)c1 returned Luciferase inh inactive, NPR1 antag inactive, HEK293 tox inconclusive, GPT2 inh inactive and 3T3 cytotox inconclusive.
`COCc1nc(C2CC(N)C2)cc(N2CC(c3nccs3)C2)n1` (centres undefined) gave Luciferase inh inactive, NPR1 antag inactive, HEK293 tox inactive, GPT2 inh inactive and 3T3 cytotox inactive.
`COC1CCC(C(=O)N2CCc3c(n(CCOc4ccccc4)n(-c4ccccc4)c3=O)C2)CC1` (centres undefined) gave Luciferase inh inactive, NPR1 antag inactive, HEK293 tox inactive, GPT2 inh inactive and 3T3 cytotox 20µM.
COc1ccc(C(=O)N2CCCC3(C2)C(=NC2CCCCC2)NC(=O)N3c2cc(F)cc(F)c2)cc1 (centres undefined) was read as HEK293 tox inactive, GPT2 inh inactive and 3T3 cytotox inactive.
CC1=C[C@@H](CNCc2ccccn2)[C@H](C(C)C)C[C@H]1Cc1nnc(-c2ccc(N(C)C)cc2)o1 was read as Luciferase inh inactive, NPR1 antag inactive, HEK293 tox 11µM, GPT2 inh inactive and 3T3 cytotox inconclusive.
`COc1ccc(CNC(=O)Cn2c(-c3ccc(F)cc3)nc(C)cc2=O)cc1OC` gave Luciferase inh inactive, NPR1 antag inactive, HEK293 tox inactive, GPT2 inh inactive and 3T3 cytotox inactive.
Screening COC(=O)[C@@H]1Cc2c([nH]c3ccccc23)[C@H]2C[C@@H](NCCO)C[C@@H](c3ccccc3F)N21 returned Luciferase inh inactive, NPR1 antag inactive, HEK293 tox 40µM, GPT2 inh inactive and 3T3 cytotox 28µM.
For CCc1nc2c(c(-c3ccc(O)cc3)n1)CCN(Cc1ccccc1OC)CC2 the results were Luciferase inh inactive, NPR1 antag inactive, HEK293 tox inconclusive, GPT2 inh inactive and 3T3 cytotox inconclusive.
`Cc1nc2ccccc2nc1CN1CCC2(CCC(=O)N(CCO)C2)CC1` gave Luciferase inh inactive, NPR1 antag inactive, HEK293 tox inconclusive, GPT2 inh inactive and 3T3 cytotox inconclusive.
Screening CN(C)C[C@@H]1CN(Cc2cccnc2)C[C@H]1NC(=O)c1ccccc1Cl returned Luciferase inh inactive, NPR1 antag inactive, HEK293 tox inconclusive, GPT2 inh inactive and 3T3 cytotox inactive.
For COCCn1c(=O)c2c(n1Cc1ccccc1)CN(Cc1cncc(OC)c1)CC2 the results were Luciferase inh inactive, NPR1 antag inactive, HEK293 tox inactive, GPT2 inh inactive and 3T3 cytotox inconclusive.
For CC(C)c1ccc(CC(=O)N2CCCc3ncc(C(=O)NCCCn4ccnc4)cc32)cc1 the results were Luciferase inh inactive, NPR1 antag inactive, HEK293 tox inconclusive, GPT2 inh inactive and 3T3 cytotox inactive.
For O=C(CC1CCOCC1)NCc1ccc(N2CCOCC2)cc1 the results were Luciferase inh inactive, NPR1 antag inactive, HEK293 tox inactive, GPT2 inh inactive and 3T3 cytotox inactive.
`COCCCNC(=O)C1CCCN1Cc1cccc(-c2cccc(OC)c2)c1` (centres undefined) gave HEK293 tox inconclusive, GPT2 inh inactive and 3T3 cytotox inconclusive.
For Cc1nn(-c2ccccc2)c2c1C(C(C)C)N(C1CN(C(=O)C(C)(C)C)C1)C2=O (centres undefined) the results were HEK293 tox inactive and 3T3 cytotox inactive.

Assay outcomes deposited in PubChem BioAssay by National Center for Advancing Translational Sciences (NCATS).
